Legend:
Experiment in all cases: log2 ratio of Biotin-Ahx-Ub-VS probe labelling (fragment/DMSO); higher = less target engagement (more negative = stronger competition), active = hit call of the paper (q ≤ 0.05, log2 ratio ≤ -1)
Conditions in all cases: compound concentration: 200 uM; treatment time: 3 h
USP19 = target: T1, USP19 (UniProt O94966)
T1 sequence (whole entry): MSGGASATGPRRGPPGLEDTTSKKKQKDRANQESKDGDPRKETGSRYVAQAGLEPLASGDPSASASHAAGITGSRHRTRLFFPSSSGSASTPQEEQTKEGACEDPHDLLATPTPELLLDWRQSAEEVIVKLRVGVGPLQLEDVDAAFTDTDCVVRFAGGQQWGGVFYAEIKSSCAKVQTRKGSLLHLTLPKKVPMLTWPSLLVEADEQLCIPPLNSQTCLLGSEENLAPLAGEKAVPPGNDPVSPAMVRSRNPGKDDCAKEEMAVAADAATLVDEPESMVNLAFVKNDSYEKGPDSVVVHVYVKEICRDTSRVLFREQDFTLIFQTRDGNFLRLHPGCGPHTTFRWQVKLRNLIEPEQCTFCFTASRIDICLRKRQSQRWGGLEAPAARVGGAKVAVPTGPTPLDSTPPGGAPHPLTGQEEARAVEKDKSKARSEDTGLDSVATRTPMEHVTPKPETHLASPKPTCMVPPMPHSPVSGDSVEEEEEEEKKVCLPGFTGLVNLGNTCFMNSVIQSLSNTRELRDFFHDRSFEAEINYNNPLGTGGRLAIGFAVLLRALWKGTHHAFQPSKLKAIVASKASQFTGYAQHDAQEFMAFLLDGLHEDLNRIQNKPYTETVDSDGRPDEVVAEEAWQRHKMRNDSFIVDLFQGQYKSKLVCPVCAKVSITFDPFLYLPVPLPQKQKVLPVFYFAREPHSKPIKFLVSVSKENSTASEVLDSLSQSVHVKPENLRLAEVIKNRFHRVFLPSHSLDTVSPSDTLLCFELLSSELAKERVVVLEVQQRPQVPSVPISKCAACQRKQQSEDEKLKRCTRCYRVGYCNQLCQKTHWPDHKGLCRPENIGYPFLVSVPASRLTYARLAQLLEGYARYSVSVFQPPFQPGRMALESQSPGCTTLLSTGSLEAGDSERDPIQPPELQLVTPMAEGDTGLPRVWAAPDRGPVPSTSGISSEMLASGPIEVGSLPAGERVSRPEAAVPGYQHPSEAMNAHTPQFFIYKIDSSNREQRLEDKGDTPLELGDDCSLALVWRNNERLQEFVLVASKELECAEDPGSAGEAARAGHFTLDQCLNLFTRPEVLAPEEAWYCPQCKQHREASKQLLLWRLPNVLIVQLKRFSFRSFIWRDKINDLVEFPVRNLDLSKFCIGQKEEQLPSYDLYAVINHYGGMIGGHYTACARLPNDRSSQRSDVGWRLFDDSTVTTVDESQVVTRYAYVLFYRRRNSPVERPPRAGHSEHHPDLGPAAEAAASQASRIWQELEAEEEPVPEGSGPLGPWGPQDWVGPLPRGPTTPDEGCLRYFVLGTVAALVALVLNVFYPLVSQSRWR
Procedure, shortened: (§1)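 HEK293T lysate in Tris/CHAPS/IGEPAL buffer with protease inhibitors (495 µg per sample) was given fragment at 200 µM or vehicle for 3 h, in triplicate. It then received Biotin-Ahx-Ub-VS at 0.5 µM final for 1 h. Labelled DUBs were NeutrAvidin-enriched, digested with LysC and trypsin, and run by diaPASEF LC-MS/MS. Values are average log2 fragment/vehicle ratios by unpaired t-test on global-median-normalised Spectronaut quantities of proteins with ≥2 unique peptides.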

USP22 = target: T2, USP22 (UniProt Q9UPT9)
T2 sequence (whole entry): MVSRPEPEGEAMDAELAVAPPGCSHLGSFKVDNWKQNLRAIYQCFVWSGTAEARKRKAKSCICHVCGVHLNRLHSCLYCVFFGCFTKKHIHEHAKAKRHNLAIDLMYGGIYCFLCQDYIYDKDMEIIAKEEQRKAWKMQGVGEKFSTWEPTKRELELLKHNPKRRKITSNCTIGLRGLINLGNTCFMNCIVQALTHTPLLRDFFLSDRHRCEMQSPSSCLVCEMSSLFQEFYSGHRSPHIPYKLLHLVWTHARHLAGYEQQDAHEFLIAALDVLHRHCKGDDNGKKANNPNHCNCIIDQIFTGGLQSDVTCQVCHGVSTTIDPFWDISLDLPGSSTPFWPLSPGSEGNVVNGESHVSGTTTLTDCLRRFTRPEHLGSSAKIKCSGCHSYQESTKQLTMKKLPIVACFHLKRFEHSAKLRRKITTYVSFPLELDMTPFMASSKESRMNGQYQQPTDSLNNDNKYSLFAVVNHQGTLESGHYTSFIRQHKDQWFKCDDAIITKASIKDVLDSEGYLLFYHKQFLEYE
Procedure, shortened: as §1

USP24 = USP24 (UniProt Q9UPU5)
Procedure, shortened: as §1

USP25 = target: T3, USP25 (UniProt Q9UHP3)
T3 sequence (whole entry): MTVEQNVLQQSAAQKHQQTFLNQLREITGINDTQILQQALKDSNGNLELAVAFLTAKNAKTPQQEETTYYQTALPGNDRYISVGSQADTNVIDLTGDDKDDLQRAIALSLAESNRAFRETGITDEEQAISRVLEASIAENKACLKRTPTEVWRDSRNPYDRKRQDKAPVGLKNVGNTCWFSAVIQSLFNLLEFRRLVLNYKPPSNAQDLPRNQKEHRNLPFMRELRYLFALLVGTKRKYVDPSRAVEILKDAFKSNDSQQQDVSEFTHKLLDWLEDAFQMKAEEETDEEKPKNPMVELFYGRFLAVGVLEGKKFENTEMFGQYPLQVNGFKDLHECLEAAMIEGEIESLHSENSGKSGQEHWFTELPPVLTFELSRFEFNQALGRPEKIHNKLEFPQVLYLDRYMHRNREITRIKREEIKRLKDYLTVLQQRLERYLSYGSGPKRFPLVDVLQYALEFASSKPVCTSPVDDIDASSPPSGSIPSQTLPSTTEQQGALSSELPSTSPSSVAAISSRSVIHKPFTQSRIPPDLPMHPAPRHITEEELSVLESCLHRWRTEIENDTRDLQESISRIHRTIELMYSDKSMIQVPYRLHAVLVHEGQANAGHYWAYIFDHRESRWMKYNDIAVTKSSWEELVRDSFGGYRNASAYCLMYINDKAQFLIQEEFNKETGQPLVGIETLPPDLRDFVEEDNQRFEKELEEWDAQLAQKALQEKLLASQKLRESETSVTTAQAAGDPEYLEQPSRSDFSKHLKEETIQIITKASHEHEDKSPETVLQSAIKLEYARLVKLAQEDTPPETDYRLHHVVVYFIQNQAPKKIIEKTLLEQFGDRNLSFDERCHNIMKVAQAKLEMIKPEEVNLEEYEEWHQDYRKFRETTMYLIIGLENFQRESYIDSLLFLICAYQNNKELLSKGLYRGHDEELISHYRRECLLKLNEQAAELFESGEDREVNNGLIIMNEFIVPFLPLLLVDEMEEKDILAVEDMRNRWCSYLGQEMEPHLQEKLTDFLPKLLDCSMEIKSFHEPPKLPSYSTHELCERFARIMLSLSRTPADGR
Procedure, shortened: as §1

USP28 = target: T4, USP28 (UniProt Q96RU2)
T4 sequence (whole entry): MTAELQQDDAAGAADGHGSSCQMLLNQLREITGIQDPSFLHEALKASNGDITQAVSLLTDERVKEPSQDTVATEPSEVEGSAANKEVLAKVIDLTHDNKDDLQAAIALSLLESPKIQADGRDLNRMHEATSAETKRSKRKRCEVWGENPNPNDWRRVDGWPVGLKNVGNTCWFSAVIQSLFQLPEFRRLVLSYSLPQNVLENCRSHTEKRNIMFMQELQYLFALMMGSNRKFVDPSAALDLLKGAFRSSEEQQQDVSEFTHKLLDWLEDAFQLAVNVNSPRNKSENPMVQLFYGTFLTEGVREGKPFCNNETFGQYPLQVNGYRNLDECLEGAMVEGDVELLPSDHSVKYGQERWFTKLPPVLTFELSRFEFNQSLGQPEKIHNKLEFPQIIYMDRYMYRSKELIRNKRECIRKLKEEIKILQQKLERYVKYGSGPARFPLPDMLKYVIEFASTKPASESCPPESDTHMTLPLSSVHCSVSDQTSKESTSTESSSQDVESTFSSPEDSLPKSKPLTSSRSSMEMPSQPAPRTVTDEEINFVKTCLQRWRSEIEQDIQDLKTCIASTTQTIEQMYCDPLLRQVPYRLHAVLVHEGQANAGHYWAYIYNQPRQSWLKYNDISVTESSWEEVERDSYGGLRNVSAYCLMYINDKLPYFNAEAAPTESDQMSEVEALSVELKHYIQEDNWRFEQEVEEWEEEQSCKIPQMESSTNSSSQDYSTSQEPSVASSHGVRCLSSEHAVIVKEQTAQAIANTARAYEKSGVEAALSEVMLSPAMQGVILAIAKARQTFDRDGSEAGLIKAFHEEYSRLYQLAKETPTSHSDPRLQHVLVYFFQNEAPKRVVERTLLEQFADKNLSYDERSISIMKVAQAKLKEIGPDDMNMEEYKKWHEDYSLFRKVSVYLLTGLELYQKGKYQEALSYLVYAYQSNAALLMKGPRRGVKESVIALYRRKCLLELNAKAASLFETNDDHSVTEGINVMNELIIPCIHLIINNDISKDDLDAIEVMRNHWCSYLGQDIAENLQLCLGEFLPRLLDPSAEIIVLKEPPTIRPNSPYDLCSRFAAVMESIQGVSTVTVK
Procedure, shortened: as §1

Measured: log2 ratio of Biotin-Ahx-Ub-VS probe labelling

Sequence of USP24 (Q9UPU5 whole entry): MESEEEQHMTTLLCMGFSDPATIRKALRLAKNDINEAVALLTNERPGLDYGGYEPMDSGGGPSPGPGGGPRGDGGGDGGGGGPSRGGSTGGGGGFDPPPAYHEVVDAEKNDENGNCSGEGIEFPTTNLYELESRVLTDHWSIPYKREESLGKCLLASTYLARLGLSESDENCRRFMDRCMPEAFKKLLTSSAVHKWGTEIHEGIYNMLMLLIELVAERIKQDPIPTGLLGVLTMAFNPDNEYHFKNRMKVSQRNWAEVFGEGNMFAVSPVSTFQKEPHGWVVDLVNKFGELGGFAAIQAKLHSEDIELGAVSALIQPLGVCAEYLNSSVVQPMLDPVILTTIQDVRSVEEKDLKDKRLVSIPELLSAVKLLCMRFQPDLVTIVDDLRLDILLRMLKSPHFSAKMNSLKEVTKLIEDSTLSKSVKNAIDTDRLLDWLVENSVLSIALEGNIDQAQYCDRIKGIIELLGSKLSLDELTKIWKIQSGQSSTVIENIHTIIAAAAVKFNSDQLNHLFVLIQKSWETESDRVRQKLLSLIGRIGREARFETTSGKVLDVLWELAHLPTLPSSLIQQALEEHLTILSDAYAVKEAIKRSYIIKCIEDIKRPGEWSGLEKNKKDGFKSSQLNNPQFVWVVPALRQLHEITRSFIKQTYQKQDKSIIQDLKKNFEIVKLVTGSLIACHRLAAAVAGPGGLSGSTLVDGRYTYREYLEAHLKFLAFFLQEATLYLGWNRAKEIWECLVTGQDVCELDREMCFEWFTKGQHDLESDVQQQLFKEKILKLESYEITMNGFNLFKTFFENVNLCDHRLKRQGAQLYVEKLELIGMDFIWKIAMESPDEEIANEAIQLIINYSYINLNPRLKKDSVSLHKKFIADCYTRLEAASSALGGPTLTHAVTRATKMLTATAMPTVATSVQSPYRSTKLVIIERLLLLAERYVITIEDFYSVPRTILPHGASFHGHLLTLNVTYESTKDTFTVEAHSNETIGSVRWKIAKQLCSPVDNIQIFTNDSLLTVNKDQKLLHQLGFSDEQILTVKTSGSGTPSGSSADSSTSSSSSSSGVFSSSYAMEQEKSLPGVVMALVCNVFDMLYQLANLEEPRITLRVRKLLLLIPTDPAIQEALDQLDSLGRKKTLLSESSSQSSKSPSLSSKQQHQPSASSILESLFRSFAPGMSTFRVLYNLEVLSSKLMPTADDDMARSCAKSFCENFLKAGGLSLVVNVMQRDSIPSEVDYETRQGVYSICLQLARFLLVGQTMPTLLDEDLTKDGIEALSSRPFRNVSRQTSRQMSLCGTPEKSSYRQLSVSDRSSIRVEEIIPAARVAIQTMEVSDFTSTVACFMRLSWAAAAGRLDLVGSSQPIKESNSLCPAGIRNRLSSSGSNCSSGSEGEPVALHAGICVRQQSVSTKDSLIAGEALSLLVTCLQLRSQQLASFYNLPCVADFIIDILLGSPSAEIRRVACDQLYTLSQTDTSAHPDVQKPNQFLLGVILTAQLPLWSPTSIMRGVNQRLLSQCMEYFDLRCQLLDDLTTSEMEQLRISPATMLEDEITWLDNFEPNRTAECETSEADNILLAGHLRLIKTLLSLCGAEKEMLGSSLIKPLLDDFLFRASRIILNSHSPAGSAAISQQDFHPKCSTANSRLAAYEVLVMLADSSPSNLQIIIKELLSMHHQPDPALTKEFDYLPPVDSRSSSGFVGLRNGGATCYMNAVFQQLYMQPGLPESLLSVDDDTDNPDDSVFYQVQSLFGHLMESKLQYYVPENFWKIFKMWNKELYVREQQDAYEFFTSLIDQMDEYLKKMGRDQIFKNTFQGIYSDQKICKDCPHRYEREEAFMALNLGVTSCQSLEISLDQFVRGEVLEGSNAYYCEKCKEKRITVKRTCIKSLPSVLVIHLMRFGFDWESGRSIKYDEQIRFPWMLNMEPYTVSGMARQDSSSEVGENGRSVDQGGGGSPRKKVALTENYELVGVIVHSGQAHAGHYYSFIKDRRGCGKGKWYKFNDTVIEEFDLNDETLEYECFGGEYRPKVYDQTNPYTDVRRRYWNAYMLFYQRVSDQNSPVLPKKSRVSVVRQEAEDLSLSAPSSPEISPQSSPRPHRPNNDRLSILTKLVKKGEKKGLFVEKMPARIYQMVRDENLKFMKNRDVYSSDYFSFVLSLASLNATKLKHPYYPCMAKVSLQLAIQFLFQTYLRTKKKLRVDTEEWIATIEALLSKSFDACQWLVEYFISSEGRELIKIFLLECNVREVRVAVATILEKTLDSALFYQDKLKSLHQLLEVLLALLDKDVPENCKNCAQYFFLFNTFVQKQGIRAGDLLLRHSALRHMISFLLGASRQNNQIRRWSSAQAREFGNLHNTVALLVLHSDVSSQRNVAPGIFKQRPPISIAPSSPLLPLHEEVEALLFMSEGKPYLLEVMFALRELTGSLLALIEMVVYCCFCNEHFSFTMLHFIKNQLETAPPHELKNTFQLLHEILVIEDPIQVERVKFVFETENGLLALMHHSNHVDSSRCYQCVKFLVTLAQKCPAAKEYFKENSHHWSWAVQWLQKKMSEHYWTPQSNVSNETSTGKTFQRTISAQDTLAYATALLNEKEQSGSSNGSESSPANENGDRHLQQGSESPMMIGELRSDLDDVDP

O=C(CCl)N1CCCC2CCCCC21 (stereo not given)
inactive: USP19 -0.188 | USP22 -0.0228 | USP24 -0.697 | USP25 -0.193 | USP28 -0.333
